Experiment [1] deals with T1, Serine/threonine-protein kinase 17A (Homo sapiens) (UniProt Q9UEE5).
T1 sequence (whole entry): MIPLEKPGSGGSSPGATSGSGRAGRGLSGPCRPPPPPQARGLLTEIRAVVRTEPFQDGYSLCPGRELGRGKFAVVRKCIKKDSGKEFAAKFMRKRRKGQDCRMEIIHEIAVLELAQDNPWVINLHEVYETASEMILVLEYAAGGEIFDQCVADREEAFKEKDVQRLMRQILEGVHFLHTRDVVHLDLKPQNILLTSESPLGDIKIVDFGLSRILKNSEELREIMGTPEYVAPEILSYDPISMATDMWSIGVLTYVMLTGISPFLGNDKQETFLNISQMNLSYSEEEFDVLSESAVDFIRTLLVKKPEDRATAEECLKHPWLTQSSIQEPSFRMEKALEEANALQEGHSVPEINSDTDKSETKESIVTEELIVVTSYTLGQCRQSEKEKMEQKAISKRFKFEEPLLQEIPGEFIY
As to conditions: at 10 µM.

Experiment [2] addresses T2, Dual specificity tyrosine-phosphorylation-regulated kinase 2 (Homo sapiens) (UniProt Q92630).
T2 sequence (whole entry): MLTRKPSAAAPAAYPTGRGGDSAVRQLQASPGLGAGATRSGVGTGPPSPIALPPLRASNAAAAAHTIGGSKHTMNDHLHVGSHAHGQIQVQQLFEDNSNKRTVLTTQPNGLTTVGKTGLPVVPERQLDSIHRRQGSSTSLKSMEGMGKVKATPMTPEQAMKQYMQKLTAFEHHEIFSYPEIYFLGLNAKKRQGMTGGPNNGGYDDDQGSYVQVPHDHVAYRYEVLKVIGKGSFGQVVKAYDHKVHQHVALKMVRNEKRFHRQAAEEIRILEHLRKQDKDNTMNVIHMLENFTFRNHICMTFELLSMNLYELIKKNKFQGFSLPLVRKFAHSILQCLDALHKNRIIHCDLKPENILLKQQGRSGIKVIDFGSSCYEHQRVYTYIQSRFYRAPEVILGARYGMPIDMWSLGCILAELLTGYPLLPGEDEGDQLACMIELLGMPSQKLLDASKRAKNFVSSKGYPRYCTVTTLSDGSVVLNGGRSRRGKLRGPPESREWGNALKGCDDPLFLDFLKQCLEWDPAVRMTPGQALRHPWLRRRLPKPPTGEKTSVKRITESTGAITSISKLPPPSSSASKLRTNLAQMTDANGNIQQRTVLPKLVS
Conditions: at 1 µM.

For experiment [3], the target named is T2, Dual specificity tyrosine-phosphorylation-regulated kinase 2 (Homo sapiens). Conditions: at 10 µM.
The target of experiment [4] is Epidermal growth factor receptor (Homo sapiens) (UniProt P00533). Conditions: at 1 µM.
For experiment [5] the target is unchanged. Conditions: at 10 µM.
In experiment [6] the target is T3, Ephrin type-A receptor 1 (Homo sapiens) (UniProt P21709).
T3 sequence (whole entry): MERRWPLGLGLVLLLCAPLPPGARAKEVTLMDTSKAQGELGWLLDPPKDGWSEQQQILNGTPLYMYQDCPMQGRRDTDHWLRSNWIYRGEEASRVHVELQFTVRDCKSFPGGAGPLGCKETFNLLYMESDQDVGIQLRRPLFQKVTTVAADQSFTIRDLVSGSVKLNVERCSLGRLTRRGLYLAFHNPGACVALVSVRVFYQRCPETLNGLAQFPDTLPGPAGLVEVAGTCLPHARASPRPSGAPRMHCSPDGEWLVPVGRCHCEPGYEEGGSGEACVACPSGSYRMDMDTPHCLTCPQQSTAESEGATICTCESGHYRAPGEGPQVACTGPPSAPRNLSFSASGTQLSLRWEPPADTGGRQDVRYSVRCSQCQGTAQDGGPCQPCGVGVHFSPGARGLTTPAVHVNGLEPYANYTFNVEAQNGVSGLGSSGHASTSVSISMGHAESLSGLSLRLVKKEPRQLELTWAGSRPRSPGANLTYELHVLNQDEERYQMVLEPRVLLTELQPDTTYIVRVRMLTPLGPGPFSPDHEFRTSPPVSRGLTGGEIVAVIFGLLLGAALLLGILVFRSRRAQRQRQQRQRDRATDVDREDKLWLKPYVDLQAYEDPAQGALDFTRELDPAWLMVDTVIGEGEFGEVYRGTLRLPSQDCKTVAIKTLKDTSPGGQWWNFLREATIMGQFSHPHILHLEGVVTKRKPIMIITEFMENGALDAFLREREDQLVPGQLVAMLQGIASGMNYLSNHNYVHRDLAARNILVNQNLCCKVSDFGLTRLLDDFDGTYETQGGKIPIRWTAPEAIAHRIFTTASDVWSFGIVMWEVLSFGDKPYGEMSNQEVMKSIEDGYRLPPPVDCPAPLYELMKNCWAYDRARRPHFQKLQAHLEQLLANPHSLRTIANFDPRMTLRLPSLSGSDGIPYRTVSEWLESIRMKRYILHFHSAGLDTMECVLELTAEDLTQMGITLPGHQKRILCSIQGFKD
As to conditions: at 1 µM.

The target of experiment [7] is T3, Ephrin type-A receptor 1 (Homo sapiens). Conditions: at 10 µM.
The target in experiment [8] is Ephrin type-A receptor 2 (Homo sapiens) (UniProt P29317). Conditions: at 1 µM.
Experiment [9] has the same target. As to conditions: at 10 µM.
Experiment [10] concerns the target T4, Ephrin type-A receptor 3 (Homo sapiens) (UniProt P29320).
T4 sequence (whole entry): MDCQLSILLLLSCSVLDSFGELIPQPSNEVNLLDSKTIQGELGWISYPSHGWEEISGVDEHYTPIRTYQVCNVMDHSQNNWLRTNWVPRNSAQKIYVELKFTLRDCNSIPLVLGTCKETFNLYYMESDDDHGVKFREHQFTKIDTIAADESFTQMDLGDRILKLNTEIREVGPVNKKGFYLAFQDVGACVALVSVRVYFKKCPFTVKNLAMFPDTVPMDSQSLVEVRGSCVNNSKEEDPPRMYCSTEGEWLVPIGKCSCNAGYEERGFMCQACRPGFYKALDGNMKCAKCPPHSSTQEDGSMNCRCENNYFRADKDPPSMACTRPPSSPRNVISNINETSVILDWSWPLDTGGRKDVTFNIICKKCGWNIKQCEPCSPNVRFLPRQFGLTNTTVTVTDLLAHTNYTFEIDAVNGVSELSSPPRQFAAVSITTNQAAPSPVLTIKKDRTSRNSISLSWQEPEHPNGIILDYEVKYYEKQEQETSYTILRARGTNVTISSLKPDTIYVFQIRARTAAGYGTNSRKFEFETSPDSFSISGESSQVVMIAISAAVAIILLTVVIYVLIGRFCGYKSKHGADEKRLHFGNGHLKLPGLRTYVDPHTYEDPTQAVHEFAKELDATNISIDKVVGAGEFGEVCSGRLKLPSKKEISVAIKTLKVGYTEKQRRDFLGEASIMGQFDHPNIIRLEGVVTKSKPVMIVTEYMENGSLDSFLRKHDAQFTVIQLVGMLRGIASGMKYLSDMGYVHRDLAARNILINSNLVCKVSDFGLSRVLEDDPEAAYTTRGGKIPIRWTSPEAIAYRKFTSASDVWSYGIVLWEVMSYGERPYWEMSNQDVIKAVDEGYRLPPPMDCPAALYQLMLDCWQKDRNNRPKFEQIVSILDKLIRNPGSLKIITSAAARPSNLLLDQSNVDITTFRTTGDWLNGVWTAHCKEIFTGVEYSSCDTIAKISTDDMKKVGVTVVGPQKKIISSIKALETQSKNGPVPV
Conditions: at 1 µM.

The target of experiment [11] is T4, Ephrin type-A receptor 3 (Homo sapiens). As to conditions: at 10 µM.
Experiment [12] addresses Ephrin type-A receptor 4 (Homo sapiens) (UniProt P54764). As to conditions: at 1 µM.
Experiment [13] shares this target. As to conditions: at 10 µM.
In experiment [14] the target is Ephrin type-A receptor 5 (Homo sapiens) (UniProt P54756). Conditions: at 1 µM.
For experiment [15] the target is unchanged. As to conditions: at 10 µM.
Experiment [16] has as its target Ephrin type-A receptor 7 (Homo sapiens) (UniProt Q15375). Conditions: at 1 µM.
For experiment [17] the target is unchanged. As to conditions: at 10 µM.
In experiment [18] the target is T5, Ephrin type-A receptor 8 (Homo sapiens) (UniProt P29322).
T5 sequence (whole entry): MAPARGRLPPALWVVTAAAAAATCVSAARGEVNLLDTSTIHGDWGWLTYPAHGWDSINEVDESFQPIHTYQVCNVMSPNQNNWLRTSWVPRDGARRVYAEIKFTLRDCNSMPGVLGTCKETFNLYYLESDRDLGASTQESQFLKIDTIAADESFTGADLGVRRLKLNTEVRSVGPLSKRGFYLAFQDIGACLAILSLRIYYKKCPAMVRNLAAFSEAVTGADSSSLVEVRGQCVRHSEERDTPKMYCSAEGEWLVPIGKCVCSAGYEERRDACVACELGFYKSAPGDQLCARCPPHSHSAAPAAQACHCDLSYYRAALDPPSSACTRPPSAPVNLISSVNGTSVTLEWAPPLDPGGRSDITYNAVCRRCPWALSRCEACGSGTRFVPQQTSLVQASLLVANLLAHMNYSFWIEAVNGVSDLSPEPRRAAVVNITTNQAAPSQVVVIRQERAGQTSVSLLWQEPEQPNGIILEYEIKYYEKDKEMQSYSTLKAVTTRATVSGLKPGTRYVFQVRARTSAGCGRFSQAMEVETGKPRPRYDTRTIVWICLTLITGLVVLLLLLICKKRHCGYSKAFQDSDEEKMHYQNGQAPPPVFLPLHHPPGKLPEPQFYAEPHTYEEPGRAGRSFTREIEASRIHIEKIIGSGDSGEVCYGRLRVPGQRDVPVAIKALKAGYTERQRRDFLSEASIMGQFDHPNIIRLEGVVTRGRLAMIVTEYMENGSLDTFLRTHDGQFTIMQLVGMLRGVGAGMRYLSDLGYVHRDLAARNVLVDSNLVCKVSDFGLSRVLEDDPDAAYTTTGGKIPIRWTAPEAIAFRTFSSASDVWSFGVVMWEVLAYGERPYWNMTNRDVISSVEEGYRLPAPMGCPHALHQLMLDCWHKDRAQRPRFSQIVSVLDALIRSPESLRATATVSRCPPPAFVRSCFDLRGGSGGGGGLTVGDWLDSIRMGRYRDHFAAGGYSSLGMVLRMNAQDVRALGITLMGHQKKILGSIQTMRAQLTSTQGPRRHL
As to conditions: at 1 µM.

For experiment [19], the target named is T5, Ephrin type-A receptor 8 (Homo sapiens). Conditions: at 10 µM.
Experiment [20] has as its target T6, Ephrin type-B receptor 1 (Homo sapiens) (UniProt P54762).
T6 sequence (whole entry): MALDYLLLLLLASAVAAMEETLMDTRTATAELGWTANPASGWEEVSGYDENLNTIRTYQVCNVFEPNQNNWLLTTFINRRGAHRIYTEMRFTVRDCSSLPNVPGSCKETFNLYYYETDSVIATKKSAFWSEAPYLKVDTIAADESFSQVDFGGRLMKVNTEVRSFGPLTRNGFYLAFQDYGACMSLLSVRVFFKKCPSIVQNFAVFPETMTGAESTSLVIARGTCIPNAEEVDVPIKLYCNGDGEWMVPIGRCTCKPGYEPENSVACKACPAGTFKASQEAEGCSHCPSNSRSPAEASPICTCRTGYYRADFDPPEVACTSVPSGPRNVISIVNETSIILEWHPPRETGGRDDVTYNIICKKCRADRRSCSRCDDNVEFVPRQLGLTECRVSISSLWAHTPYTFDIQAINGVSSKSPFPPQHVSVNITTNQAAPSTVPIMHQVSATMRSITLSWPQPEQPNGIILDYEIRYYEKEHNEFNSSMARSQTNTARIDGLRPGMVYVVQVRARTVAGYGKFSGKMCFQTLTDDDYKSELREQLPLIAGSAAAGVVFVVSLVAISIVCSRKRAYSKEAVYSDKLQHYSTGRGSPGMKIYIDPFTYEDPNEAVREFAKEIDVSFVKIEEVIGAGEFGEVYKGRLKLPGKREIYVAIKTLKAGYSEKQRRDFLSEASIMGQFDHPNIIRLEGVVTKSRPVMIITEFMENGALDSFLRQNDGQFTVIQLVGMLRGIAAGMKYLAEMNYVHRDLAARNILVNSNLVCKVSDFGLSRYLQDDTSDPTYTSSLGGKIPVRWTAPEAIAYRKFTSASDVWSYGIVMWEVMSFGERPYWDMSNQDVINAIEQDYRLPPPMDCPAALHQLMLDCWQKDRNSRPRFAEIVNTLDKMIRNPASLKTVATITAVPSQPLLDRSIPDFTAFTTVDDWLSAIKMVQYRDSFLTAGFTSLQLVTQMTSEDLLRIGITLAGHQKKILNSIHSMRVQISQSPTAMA
As to conditions: at 1 µM.

Each structure is given as a SMILES string.

Sequence of Ephrin type-A receptor 2 (Homo sapiens) (P29317 whole entry): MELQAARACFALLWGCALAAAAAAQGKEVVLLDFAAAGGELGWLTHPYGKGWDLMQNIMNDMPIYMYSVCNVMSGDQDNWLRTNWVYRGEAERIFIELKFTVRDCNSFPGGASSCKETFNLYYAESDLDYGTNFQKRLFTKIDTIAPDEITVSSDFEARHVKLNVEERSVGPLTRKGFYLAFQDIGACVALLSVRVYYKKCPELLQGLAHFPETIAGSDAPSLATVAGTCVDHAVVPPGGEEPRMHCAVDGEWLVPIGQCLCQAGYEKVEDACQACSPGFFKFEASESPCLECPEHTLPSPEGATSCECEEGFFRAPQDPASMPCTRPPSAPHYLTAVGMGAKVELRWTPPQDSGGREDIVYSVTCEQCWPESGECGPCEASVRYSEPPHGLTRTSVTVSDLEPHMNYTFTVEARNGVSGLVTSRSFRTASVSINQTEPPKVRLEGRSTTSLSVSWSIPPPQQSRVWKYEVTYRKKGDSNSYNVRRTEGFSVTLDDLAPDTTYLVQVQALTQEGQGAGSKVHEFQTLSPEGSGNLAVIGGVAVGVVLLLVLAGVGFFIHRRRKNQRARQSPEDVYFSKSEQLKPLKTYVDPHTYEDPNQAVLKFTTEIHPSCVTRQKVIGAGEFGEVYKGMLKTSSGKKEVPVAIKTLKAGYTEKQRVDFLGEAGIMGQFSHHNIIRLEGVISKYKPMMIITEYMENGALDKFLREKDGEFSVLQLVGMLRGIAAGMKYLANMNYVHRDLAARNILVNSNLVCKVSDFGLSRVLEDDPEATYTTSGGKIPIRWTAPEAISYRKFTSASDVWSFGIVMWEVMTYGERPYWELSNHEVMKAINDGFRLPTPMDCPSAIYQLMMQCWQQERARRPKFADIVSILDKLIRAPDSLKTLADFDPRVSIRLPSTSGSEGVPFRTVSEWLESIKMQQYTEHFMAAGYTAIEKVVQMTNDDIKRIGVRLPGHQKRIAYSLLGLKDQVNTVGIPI
Sequence of Ephrin type-A receptor 4 (Homo sapiens) (P54764 whole entry): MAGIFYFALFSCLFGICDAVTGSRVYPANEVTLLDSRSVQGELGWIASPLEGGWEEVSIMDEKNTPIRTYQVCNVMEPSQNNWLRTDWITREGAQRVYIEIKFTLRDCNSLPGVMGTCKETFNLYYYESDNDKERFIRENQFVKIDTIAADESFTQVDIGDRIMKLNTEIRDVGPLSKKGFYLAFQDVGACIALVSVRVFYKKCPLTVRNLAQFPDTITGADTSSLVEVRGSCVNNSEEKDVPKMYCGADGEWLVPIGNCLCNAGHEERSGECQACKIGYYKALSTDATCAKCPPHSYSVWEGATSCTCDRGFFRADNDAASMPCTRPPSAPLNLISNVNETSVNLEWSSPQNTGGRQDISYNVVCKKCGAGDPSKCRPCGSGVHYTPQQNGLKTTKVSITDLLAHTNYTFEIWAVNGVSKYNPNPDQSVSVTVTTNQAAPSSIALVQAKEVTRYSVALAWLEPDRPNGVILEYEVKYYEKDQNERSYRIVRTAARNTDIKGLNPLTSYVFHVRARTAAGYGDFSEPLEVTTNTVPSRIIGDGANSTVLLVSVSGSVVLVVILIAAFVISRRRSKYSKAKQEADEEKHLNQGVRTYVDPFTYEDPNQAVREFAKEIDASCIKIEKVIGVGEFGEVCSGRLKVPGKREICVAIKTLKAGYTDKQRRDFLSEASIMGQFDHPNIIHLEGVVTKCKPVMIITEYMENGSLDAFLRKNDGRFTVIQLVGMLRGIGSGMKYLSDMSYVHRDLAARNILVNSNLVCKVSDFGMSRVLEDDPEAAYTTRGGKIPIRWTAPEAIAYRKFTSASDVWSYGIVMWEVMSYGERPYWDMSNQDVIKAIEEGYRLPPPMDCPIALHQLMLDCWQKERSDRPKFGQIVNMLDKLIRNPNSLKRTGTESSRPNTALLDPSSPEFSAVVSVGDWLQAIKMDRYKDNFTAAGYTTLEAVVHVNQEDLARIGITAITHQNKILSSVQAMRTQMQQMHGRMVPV
Sequence of Ephrin type-A receptor 5 (Homo sapiens) (P54756 whole entry): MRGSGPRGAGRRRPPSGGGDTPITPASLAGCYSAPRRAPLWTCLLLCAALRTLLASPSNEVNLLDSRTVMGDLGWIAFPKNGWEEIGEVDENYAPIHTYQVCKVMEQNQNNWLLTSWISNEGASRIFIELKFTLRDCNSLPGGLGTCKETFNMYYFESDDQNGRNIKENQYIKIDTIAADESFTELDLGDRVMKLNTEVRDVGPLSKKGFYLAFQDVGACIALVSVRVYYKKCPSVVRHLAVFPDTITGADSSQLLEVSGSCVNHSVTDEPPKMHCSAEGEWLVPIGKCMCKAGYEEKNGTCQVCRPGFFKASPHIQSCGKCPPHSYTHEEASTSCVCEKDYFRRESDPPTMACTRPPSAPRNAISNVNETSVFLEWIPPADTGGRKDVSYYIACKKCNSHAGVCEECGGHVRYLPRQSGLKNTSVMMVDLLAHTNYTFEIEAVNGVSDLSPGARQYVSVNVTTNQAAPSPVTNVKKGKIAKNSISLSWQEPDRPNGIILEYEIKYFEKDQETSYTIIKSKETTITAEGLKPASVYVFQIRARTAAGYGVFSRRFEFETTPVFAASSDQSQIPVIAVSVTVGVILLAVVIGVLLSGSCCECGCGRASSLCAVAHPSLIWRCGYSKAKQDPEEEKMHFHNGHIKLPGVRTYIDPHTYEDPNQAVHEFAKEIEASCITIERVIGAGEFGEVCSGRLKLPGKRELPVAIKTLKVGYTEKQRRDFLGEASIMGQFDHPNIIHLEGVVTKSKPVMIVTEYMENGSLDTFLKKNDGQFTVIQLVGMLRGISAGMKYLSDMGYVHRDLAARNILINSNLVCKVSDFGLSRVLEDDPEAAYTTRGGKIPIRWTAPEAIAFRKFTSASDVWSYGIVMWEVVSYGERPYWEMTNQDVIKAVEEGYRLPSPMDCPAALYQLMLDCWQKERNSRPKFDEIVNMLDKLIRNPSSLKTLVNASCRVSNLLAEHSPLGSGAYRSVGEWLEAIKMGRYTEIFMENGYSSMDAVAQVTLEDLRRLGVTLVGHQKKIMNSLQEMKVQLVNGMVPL
Sequence of Ephrin type-A receptor 7 (Homo sapiens) (Q15375 28-998 limits assumed): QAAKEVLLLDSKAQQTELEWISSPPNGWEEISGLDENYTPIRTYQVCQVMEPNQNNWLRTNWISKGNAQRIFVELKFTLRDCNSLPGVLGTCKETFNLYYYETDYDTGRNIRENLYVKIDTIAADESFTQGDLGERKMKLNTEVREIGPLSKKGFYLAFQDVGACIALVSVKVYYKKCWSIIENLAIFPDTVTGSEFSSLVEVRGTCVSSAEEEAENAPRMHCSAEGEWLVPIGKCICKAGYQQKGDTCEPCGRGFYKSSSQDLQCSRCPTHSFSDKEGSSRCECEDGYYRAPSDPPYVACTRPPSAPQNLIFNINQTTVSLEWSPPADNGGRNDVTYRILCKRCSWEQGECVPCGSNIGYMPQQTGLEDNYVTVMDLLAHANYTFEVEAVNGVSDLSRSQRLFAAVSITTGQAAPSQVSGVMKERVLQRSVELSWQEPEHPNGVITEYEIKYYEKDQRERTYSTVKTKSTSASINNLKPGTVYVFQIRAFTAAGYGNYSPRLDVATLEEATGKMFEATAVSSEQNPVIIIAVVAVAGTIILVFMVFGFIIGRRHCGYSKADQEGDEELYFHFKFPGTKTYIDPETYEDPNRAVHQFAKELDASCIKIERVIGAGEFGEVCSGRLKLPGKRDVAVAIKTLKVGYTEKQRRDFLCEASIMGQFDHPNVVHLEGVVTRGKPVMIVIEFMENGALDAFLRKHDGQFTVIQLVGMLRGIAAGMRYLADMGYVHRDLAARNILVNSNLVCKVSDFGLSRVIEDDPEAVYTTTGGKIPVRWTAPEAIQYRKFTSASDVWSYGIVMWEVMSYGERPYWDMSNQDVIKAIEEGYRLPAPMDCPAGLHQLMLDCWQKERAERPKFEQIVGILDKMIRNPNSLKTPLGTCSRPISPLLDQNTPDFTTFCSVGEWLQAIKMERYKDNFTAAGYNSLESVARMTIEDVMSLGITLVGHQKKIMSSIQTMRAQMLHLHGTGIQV

The term residual activity denotes the signal under treatment as a percentage of the control signal. Take `O=C1NC(=O)/C(=C/c2ccc3c(c2)OC(F)(F)O3)S1`: the residual activity in experiment [1] was determined as 99%; in [2] it was 86%; in experiment [3], 65%; in [4], 116%; in experiment [5], 119%; in [6], 93%. The residual activity in experiment [7] was 96%; in experiment [8] it was 107%; in experiment [9] it was 115%; in experiment [10], 103%; in experiment [11] it was 93%; in experiment [12], 116%. Further, the residual activity in experiment [13] came out at 105%; in experiment [14], 115%; in experiment [15] it was 103%; in experiment [16], 89%; in experiment [17], 102%; in experiment [18], 111%. Also, the residual activity in [19] came to 99%; in [20], 115%.

As to `CN(C)c1ccc(/C=C2\C(=O)Nc3ccccc32)cc1`, the residual activity in [1] was determined as 6%; in experiment [2], 98%; in experiment [3] it was 98%; in experiment [6], 100%; in experiment [7], 102%; in experiment [8], 123%. Besides, the residual activity amounted to 107% in experiment [9]; 99% in experiment [10]; 100% in [11]; 115% in experiment [12]; 109% in experiment [13]; 108% in experiment [14]. The residual activity in [15] worked out at 112%; in [16], 104%; in experiment [17], 89%; in [18], 102%; in [19], 98%; in experiment [20], 100%.
